Assay results published in article PMC12820563, “FoxP3 forms a head-to-head dimer in vivo and stabilizes its multimerization on adjacent microsatellites”.
In all, about 16,000 sequences were measured (“rpm ratio (pull-down/input)”: median about 0.5, highest 2% from about 5.5 on). The sample holds the highest values, similar sequences and a random draw of the others, so the mix is not that of the screen.

target: T1, MBP-FoxP3dN (Mus musculus, UniProt Q99JB6 188-423); test: PD-seq (MBP pull-down with sequencing); 20 mM Tris-HCl pH 7.5, 100 mM NaCl, 1.5 mM MgCl2, 0.4 uM protein, 0.1 uM dsDNA library, 30 min, room temperature, amylose pull-down; high values mean tight binding; conditions: protein: recombinant; tags: His6-MBP; chain copies: 2; dsDNA, one strand shown
T1 sequence: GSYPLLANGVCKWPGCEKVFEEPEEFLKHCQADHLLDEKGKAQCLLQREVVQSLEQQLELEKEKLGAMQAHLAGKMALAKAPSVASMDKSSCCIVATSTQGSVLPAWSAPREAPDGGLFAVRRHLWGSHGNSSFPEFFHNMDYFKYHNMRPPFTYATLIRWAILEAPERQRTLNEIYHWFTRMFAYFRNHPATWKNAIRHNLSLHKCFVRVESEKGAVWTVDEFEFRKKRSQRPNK
Summary of the method: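 The N-terminus-lacking fragment of mouse FoxP3 or FoxP1 carried a His6-MBP tag and was expressed in E. coli. At 0.4 µM it was incubated with 0.1 µM Klenow-filled degenerate double-stranded DNA library for 30 min at room temperature in Tris pH 7.5 buffer with NaCl and MgCl2, and complexes were caught on amylose resin, washed three times, released with proteinase K, PCR-barcoded and Illumina-sequenced. Binding is reads-per-million enrichment of pull-down over input with replicates pooled.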

Row | Sequence | binding signal
1 | GATGATTGTTCTCCCAGCTGATGAATTAAGTCGCTCGAGTAAACAAATTTTCCTAATCTTTCTGTTCAAGCGCCATCTAC | 0.441 RPM ratio (pull-down/input)
2 | GATGATTGTTCTCCCAGCTGATGAATTTACGCATTCGAGTAAACAAATTTTCCTAATCTTTCTGTTCAAGCGCCATCTAC | 6.38 RPM ratio (pull-down/input)
3 | GATGATTGTTCTCCCAGCTGATGAATTTCCTGCATCGAGTAAACAAATTTTCCTAATCTTTCTGTTCAAGCGCCATCTAC | 0.719 RPM ratio (pull-down/input)
4 | GATGATTGTTCTCCCAGCTGATGAATTTGGTCCGTCGAGTAAACAAATTTTCCTAATCTTTCTGTTCAAGCGCCATCTAC | 0.363 RPM ratio (pull-down/input)
5 | GATGATTGTTCTCCCAGCTGATGAATTACTCCACTCGAGTAAACAAATTTTCCTAATCTTTCTGTTCAAGCGCCATCTAC | 0.339 RPM ratio (pull-down/input)
6 | GATGATTGTTCTCCCAGCTGATGAATTTCGGGCCTCGAGTAAACAAATTTTCCTAATCTTTCTGTTCAAGCGCCATCTAC | 0.404 RPM ratio (pull-down/input)
7 | GATGATTGTTCTCCCAGCTGATGAATTTGTTTCGTCGAGTAAACAAATTTTCCTAATCTTTCTGTTCAAGCGCCATCTAC | 5.96 RPM ratio (pull-down/input)
8 | GATGATTGTTCTCCCAGCTGATGAATTGGGTGTTTCGAGTAAACAAATTTTCCTAATCTTTCTGTTCAAGCGCCATCTAC | 1.38 RPM ratio (pull-down/input)
9 | GATGATTGTTCTCCCAGCTGATGAATTGTCCCGCTCGAGTAAACAAATTTTCCTAATCTTTCTGTTCAAGCGCCATCTAC | 0.272 RPM ratio (pull-down/input)
10 | GATGATTGTTCTCCCAGCTGATGAATTGAAAACATCGAGTAAACAAATTTTCCTAATCTTTCTGTTCAAGCGCCATCTAC | 1.27 RPM ratio (pull-down/input)
11 | GATGATTGTTCTCCCAGCTGATGAATTATCAGAGTCGAGTAAACAAATTTTCCTAATCTTTCTGTTCAAGCGCCATCTAC | 0.249 RPM ratio (pull-down/input)
12 | GATGATTGTTCTCCCAGCTGATGAATTGTGTTGATCGAGTAAACAAATTTTCCTAATCTTTCTGTTCAAGCGCCATCTAC | 7.06 RPM ratio (pull-down/input)
13 | GATGATTGTTCTCCCAGCTGATGAATTCAGTAACTCGAGTAAACAAATTTTCCTAATCTTTCTGTTCAAGCGCCATCTAC | 1.34 RPM ratio (pull-down/input)
14 | GATGATTGTTCTCCCAGCTGATGAATTCAGCATTTCGAGTAAACAAATTTTCCTAATCTTTCTGTTCAAGCGCCATCTAC | 5.86 RPM ratio (pull-down/input)
15 | GATGATTGTTCTCCCAGCTGATGAATTGCCATCATCGAGTAAACAAATTTTCCTAATCTTTCTGTTCAAGCGCCATCTAC | 1.56 RPM ratio (pull-down/input)
16 | GATGATTGTTCTCCCAGCTGATGAATTCTTTGTATCGAGTAAACAAATTTTCCTAATCTTTCTGTTCAAGCGCCATCTAC | 0.57 RPM ratio (pull-down/input)

Row | Sequence | binding signal
17 | GATGATTGTTCTCCCAGCTGATGAATTGTCTGTGTCGAGTAAACAAATTTTCCTAATCTTTCTGTTCAAGCGCCATCTAC | 0.563 RPM ratio (pull-down/input)
18 | GATGATTGTTCTCCCAGCTGATGAATTGTTTTTATCGAGTAAACAAATTTTCCTAATCTTTCTGTTCAAGCGCCATCTAC | 3.74 RPM ratio (pull-down/input)
19 | GATGATTGTTCTCCCAGCTGATGAATTTACCGCATCGAGTAAACAAATTTTCCTAATCTTTCTGTTCAAGCGCCATCTAC | 1.17 RPM ratio (pull-down/input)
20 | GATGATTGTTCTCCCAGCTGATGAATTGTACGTATCGAGTAAACAAATTTTCCTAATCTTTCTGTTCAAGCGCCATCTAC | 0.769 RPM ratio (pull-down/input)
21 | GATGATTGTTCTCCCAGCTGATGAATTTAACGAGTCGAGTAAACAAATTTTCCTAATCTTTCTGTTCAAGCGCCATCTAC | 0.208 RPM ratio (pull-down/input)
22 | GATGATTGTTCTCCCAGCTGATGAATTGTTTTGTTCGAGTAAACAAATTTTCCTAATCTTTCTGTTCAAGCGCCATCTAC | 4.09 RPM ratio (pull-down/input)
23 | GATGATTGTTCTCCCAGCTGATGAATTTCTTCACTCGAGTAAACAAATTTTCCTAATCTTTCTGTTCAAGCGCCATCTAC | 0.269 RPM ratio (pull-down/input)
24 | GATGATTGTTCTCCCAGCTGATGAATTAAGACGGTCGAGTAAACAAATTTTCCTAATCTTTCTGTTCAAGCGCCATCTAC | 0.236 RPM ratio (pull-down/input)
25 | GATGATTGTTCTCCCAGCTGATGAATTGTGGCATTCGAGTAAACAAATTTTCCTAATCTTTCTGTTCAAGCGCCATCTAC | 6.18 RPM ratio (pull-down/input)
26 | GATGATTGTTCTCCCAGCTGATGAATTTGGACTGTCGAGTAAACAAATTTTCCTAATCTTTCTGTTCAAGCGCCATCTAC | 0.82 RPM ratio (pull-down/input)
27 | GATGATTGTTCTCCCAGCTGATGAATTGCCACACTCGAGTAAACAAATTTTCCTAATCTTTCTGTTCAAGCGCCATCTAC | 1.52 RPM ratio (pull-down/input)
28 | GATGATTGTTCTCCCAGCTGATGAATTGGTTATTTCGAGTAAACAAATTTTCCTAATCTTTCTGTTCAAGCGCCATCTAC | 3.1 RPM ratio (pull-down/input)
29 | GATGATTGTTCTCCCAGCTGATGAATTGGTAGCCTCGAGTAAACAAATTTTCCTAATCTTTCTGTTCAAGCGCCATCTAC | 0.924 RPM ratio (pull-down/input)
30 | GATGATTGTTCTCCCAGCTGATGAATTTTCTGTATCGAGTAAACAAATTTTCCTAATCTTTCTGTTCAAGCGCCATCTAC | 0.456 RPM ratio (pull-down/input)
31 | GATGATTGTTCTCCCAGCTGATGAATTTCCCGTGTCGAGTAAACAAATTTTCCTAATCTTTCTGTTCAAGCGCCATCTAC | 0.287 RPM ratio (pull-down/input)
32 | GATGATTGTTCTCCCAGCTGATGAATTTTGTTATTCGAGTAAACAAATTTTCCTAATCTTTCTGTTCAAGCGCCATCTAC | 7.33 RPM ratio (pull-down/input)
